From PubChem
Compounds with a hit are over-represented: about 17% of the library has one in this group of screens.
ClpP mod – qHTS Assay for Activators of ClpP. ATP-dependent Clp protease proteolytic subunit (Bacillus subtilis (strain 168)), P80244. actives 1.9% (n = 340,000). AID 651965, 2013. purified B. subtilis ClpP, FRET peptide cleavage, 20 min. Potency, µM (titrated, usually from 57.5 µM), for inactives: at the highest dose activity change, negative = active; active = well fitted falling curve with a large enough effect; inconclusive = small, poorly fitted or top-dose-only effect; inactive = no such curve, though single readings can be large or run the other way; also: the source files actives as falling curves though it sought activators and does not explain the sign; nearly all actives have a fitted effect of over 65% in size
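FRET quenching reversal measured ClpP activation: 10 microg/mL B. subtilis ClpP at pH 8 with the FRET-FV decapeptide, read at 430 nm after 320 nm excitation. The 20-min minus 0-min signal was scaled between DMSO/no-enzyme wells and ADEP (5.8 microM final).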
DT40 TDP1 CPT – DT40-hTDP1 cell growth loss with CPT; Potency, µM (series often up to 46.2 µM), inactives show at the top dose activity change, negative = growth inhibition, actives largely listed as inhibitors; actives 12% (n = 420,000); chicken DT40 Tdp1-/-;hTDP1 cells + 20 nM CPT, ATP luminescence, 48 h; AID 686979; also: % is scaled to controls: 0 for no effect and ±100 for the full control effect; nearly all actives have a fitted effect of over 55% in size
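Cell growth measured by CellTiter-Glo luminescence after a minimum 48 h, 37 C compound exposure with 20 nM CPT in Tdp1-knockout DT40 cells stably expressing hTDP1, seeded 400/well; qHTS titration format.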
TDP1 inh – TDP1 (human) enzyme inhibition | Potency, µM (highest dose often 130 µM), without a hit: at the highest dose activity change, negative = inhibition, actives largely listed as inhibitors | recombinant TDP1, AlphaScreen DNA substrate cleavage | actives 0.28% (n = 350,000) | AID 485290 | Q9NUW8; also: % is scaled to controls: 0 for no effect and ±100 for the full control effect; nearly all actives have a fitted effect of over 40% in size
Target sequence (Q9NUW8 whole entry, looked up): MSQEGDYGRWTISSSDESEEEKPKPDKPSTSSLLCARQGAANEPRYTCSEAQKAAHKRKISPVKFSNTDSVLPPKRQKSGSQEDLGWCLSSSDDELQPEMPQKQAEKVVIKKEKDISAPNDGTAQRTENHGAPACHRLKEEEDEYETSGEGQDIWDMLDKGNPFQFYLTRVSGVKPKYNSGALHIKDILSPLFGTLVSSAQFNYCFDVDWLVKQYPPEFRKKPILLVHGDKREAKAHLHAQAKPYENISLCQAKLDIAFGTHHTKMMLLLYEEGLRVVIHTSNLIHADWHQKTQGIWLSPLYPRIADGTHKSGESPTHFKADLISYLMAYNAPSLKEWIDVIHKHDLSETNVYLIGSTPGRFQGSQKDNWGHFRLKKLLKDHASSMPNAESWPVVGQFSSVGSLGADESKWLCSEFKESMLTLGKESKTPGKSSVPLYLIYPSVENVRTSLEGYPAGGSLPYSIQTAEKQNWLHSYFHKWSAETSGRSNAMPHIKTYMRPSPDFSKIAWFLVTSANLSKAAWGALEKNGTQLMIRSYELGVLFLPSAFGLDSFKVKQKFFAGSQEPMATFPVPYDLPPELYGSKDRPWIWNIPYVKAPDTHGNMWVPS
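Enzyme-compound mixtures sat 15 min at room temperature, followed by a 5 min reaction with 15 nM final substrate and 10 min with AlphaScreen beads. Recombinant human Tdp1 was used at 1 nM final.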
DT40 TDP1 no CPT – qHTS for Inhibitors of human tyrosyl-DNA phosphodiesterase 1 (TDP1): qHTS in cells in absence of CPT; DT40 Tdp1-/- hTDP1 cells, no CPT, ATP luminescence, 48 h; actives 15% (n = 420,000); Potency, µM (titrated, usually from 46.2 µM), inactives show at the top dose activity change, negative = growth inhibition, actives largely listed as inhibitors; also: % is scaled to controls: 0 for no effect and ±100 for the full control effect; nearly all actives have a fitted effect of over 55% in size
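DT40 Tdp1-/-;hTDP1 cells, no CPT (DMSO vehicle only), 400 cells/well; compounds pin-transferred; ≥48 hr, 37 °C; CellTiter-Glo 30 min RT dark, luminescence read.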
Active calls of the source: *; ? = inconclusive; . = no result shown; ! = not confirmed by another sample; [ ] = dose if it differs, or a comment. Unless noted, calls follow the shape of the dose curve; as a rule, active = well fitted curve in the direction sought with a large enough effect; inconclusive = small, poorly fitted or top-dose-only effect, or another doubt; inactive = no such curve, though single readings can be large; an effect the other way counts as inactive or inconclusive. Potency is read from the fitted curve at half-maximal effect.

SMILES | ClpP mod | DT40 TDP1 CPT | TDP1 inh | DT40 TDP1 no CPT
COc1ccc(C=O)cc1COc1ccc2c(c1)OCO2 | . | 3.66µM* | 5.6% | 4.61µM*
N#Cc1cccc(NC(=O)c2cc(C3CCCCN3S(=O)(=O)c3ccccc3)on2)c1 (stereo not given) | -3.7% | ? | . | 16.4µM*
COc1ccc(OC)c(S(=O)(=O)N2CCC(C(=O)NCc3ccccn3)CC2)c1 | . | -12.4% | 7.1% | -6.7%
COC(=O)c1ccccc1NC(=O)Cn1c(=O)n(CCCC(=O)NCCc2ccc(OC)c(OC)c2)c(=O)c2ccccc21 | -17.1% | -6.4% | -2.7% | -8.1%
COc1ccc([C@H]2CC(=O)C=C(c3cccc4c3Oc3ccccc3S4)C2)cc1OC | -1.7% | 16.4µM* | 2.7% | 13µM*
CC1=NN(C(=O)Cn2nc([N+](=O)[O-])c(Br)c2C)C(O)(C(F)(F)F)C1 (stereo not given) | -2.7% | 23.1µM* | 2.6% | 20.6µM*
CC(NS(=O)(=O)c1ccc(Br)cc1)C(c1cccs1)N1CCOCC1 (stereo not given) | -1.2% | 18.4µM* | . | ?
Cc1ccc(CSc2nc3c(c(=O)[nH]2)C(c2ccncc2)C2=C(CCCC2=O)N3)cc1 (stereo not given) | 14.1µM* | -3.5% | 8.0% | -24.6%
O=C(Cc1cccs1)Nc1nc(-c2cccnc2)cs1 | -1.2% | 16.4µM* | 5.7% | 8.2µM*
C(=N\c1ncnc2sccc12)/NOCc1ccccc1 | -1.0% | 23.1µM* | 2.1% | 9.2µM*
Cc1cc(C)nc(N2CCCC(C(=O)NC3CCCC3)C2)n1 (stereo not given) | 22.4µM* | -30.0% | 2.9% | -6.8%
CCCCNC(=O)C(CC)Sc1nc2sc(C(=O)OC)c(C)c2c(=O)n1N (stereo not given) | -10.5% | ? | 7.9% | ?
Cc1ccc(NC(=O)Cn2c(=O)oc3ccccc32)cc1 | -1.5% | 22.3% | -1.2% | -11.9%
O=C(NC1CCCCC1)c1cc(C2CC2)nn1-c1ccccc1 | 0.1% | 16.4µM* | 0.4%[56.1 µM] | 16.4µM*
N#CC1=C(N)C(C#N)(C#N)C(c2ccncc2)C2CN(C(=O)OCc3ccccc3)CC=C12 (stereo not given) | 24.2% | 20.6µM* | 1.7% | 16.4µM*
COc1ccc(Nc2cc(C(=O)NCCCN3CCOCC3)c3ccccc3n2)cc1OC | 2.8% | 29.1µM* | 7.9% | ?
C=CCN(C(=O)c1csnn1)C(C(=O)NC1CCCC1)c1ccc(Cl)cc1 (stereo not given) | -12.9% | -2.3% | . | -17.4%
CNc1c(NC(=O)c2ccc3c(c2)OCO3)c(=O)oc2ccccc12 | -1.8% | -17.6% | -0.3% | 6.7%
CCN1C(C(=O)c2ccccc2)=C(OC(=O)COc2ccc(OC)cc2)c2ccccc2S1(=O)=O | 1.8% | 5.17µM* | -2.5% | 4.61µM*
C[C@H]1CN([C@@H](C)CO)C(=O)Cc2cc(NC(=O)Cn3cnnn3)ccc2O[C@H]1CN(C)Cc1ccncc1 | -2.3% | 3.7% | 1.8% | -10.8%
CC1CC2(NC(=O)NC2=O)C(C)CN1C (stereo not given) | 25.1µM* | 11.8% | -5.0% | -2.4%
CCOC(=O)C1CCN(C(=O)Nc2cc(Cl)cc(Cl)c2)CC1 | . | 18.4µM* | . | ?
CC1CCc2ccccc2N1C(=O)c1cccs1 (stereo not given) | -0.8% | ? | 6.8% | ?
COc1cc2c(cc1NC(=S)Nc1cccc(C)c1)oc1ccccc12 | 11.2µM* | ? | 6.8% | ?
CCOC(=O)C1(CCc2ccccc2)CCN(Cc2ccc(O)cc2)CC1 | -1.8% | 16.4µM* | 3.7% | 20.6µM*
SMILES | ClpP mod | DT40 TDP1 CPT | TDP1 inh | DT40 TDP1 no CPT
Cc1cc(NC(=O)CSc2ccc(-c3ccc(F)cc3)nn2)no1 | . | -1.7% | 2.5% | -11.0%
Cc1ccc(OCC(=O)N(C)CC(=O)Nc2cccc(F)c2)cc1 | -0.9% | 6.4% | 2.2% | -3.3%
Cc1ccc2oc(-c3cccc(NC(=O)c4ccc(Br)o4)c3C)nc2c1 | -12.3% | ? | 1.1% | ?
COc1cc(C(C)=O)ccc1Oc1cc(NN2CCCCC2)c([N+](=O)[O-])cc1[N+](=O)[O-] | 1.6% | 23.1µM* | . | ?
CSc1ccccc1C(=O)NCC1Cc2cccc(-c3ncccc3C)c2O1 (stereo not given) | . | -7.5% | . | -23.2%
O=C(Nc1cccc(C(=O)N2CCN(c3ccccc3F)CC2)c1)c1nsc2ccccc12 | -16.9% | ? | 8.1% | ?
CC(C)N(C(=O)[C@H]1CC(CC(=O)NCCCn2ccnc2)C(=O)N2CCc3c([nH]c4ccccc34)[C@]12C)C(C)C (stereo not given in full) | -3.2% | -1.7% | 2.9% | -12.2%
CC(=O)N1c2ccc(S(=O)(=O)N3CCCCC3)cc2CC1C (stereo not given) | -2.2% | -10.0% | 1.3% | -11.6%
COc1ccc(NC(=O)CCc2c(C)nc3c(c2C)c(=O)n(C)c(=O)n3C)cc1OC | -7.6% | 10.9% | -2.3% | ?
OCCC1CN(Cc2nc3ccccc3s2)CCN1CCc1ccccc1 (stereo not given) | . | ? | 0.0% | 25.9µM*
O=C(NC(=S)N1CCOCC1)c1cc2ccccc2o1 | . | 6.51µM* | 4.9% | 11.6µM*
CN(Cc1nc(-c2ccncc2)no1)S(=O)(=O)c1ccc(Cl)cc1 | 0.9% | ? | 8.7% | ?
CCNC(=S)N/N=C/c1cccc(/C=N/NC(=S)NCC)c1 | . | -1.6% | -1.2% | 6.1%
O=c1cc(CN2CCN(c3ccccc3F)CC2)c2c(ccc3ccccc32)o1 | 28.2µM* | 16.4µM* | . | 18.4µM*
BrC(/C=N/Nc1nc(N2CCOCC2)nc(N2CCOCC2)n1)=C/c1ccccc1 | -5.6% | 16.4µM* | 4.1% | 20.6µM*
CCSc1nc2c(c(=O)n1Cc1ccccc1)SC(C)C2 (stereo not given) | 0.8% | 11.6µM* | 9.1% | ?
Cc1noc(C)c1NC(=O)N(C)C[C@H]1Oc2ccc(NC(=O)Cn3cnnn3)cc2C(=O)N([C@H](C)CO)C[C@@H]1C | -0.8% | 0.2% | 0.8% | -16.9%
CCCn1c(NC(=O)c2ccc(Cl)c(S(=O)(=O)N3CCCC3)c2)nc2ccccc21 | ? | 23.1µM* | 10.5% | 16.4µM*
COc1cc([C@H]2c3cc4c(cc3[C@@H](O)[C@@H]3COC(=O)[C@H]23)OCO4)cc(OC)c1OC | . | . | 11.3%[21 µM] | .
C/C(CC(=O)Nc1ccccn1)=N\NC(=O)c1ccccc1 | . | . | 5.4% | .
COc1ccc(F)cc1COc1nc(C)nc2ccccc12 | . | ? | 9.1% | 18.4µM*
CC(C)CCNc1nc(N)c([N+](=O)[O-])c(N2CCCCCC2)n1 | 1.7% | ? | . | 16.4µM*
O=S(=O)(Nc1ccc(N2CCOCC2)cc1)c1cc(Cl)ccc1Cl | -2.2% | -13.7% | . | 11.6µM*
O=C(CSc1nnc(CNC(=O)c2ccco2)o1)Nc1ccccc1C(F)(F)F | 1.0% | -0.2% | 1.3% | 29.1%
O=C1NCC(Nc2ccc(Br)cc2)C(=O)N1 (stereo not given) | . | 12.2% | . | -9.3%
CCc1ccc(S(=O)(=O)N(C(=O)c2ccncc2)c2ccc3oc(C)c(C(=O)OC)c3c2)cc1 | -0.8% | 2.91µM* | . | 2.59µM*
Cc1ccc(CNC(=O)c2ccc3c(c2)NC(=O)C(CS(=O)(=O)Cc2ccc(F)cc2)N3)cc1 (stereo not given) | -9.1% | ? | 0.0% | ?
COc1ccc(C(=O)NC(=S)NNC(=O)c2cnccn2)cc1 | -2.4% | 20.6µM* | 5.3% | 20.6µM*
